Reference: PubChem BioAssay AID463173 (ICCB-Longwood Screening Facility, Harvard Medical School, 2010)
The whole screen tested about 52,000 compounds, of which about 4,300 (8.3%) were called active. The sample as a whole holds a higher share of actives than the screen did. Values without a mark were called inactive. Cut-off read from the data, not from the text of the source: active = survival mostly below about 52% (no sharp cut-off); inactive = mostly above about 56%.

Tested on: DeltatarO mutant
Assay: S. aureus survival, RN4220 and DeltatarO strains – OD600, teichoic acid synthesis inhibitors, primary screen (AID 463173)
Details: S. aureus RN4220 wild type/DeltatarO growth, OD600, 18 h, active compounds read low, screened at 18.75 µg/mL (by protocol)

| Structure (SMILES) | survival |
| --- | --- |
| COc1ccc(NC(=O)CSc2c3c(nc4ccccc24)CCC3)c(OC)c1 | 110% |
| Cc1cc(OCC(=O)NCCc2nc3ccccc3[nH]2)cc(C)c1Cl | 44% (active) |
| Cc1cc(C)nc(NC(=O)COc2ccc(Br)cc2)n1 | 84% |
| Cc1cc(O)c(-c2ccnc3cc(-c4ccccc4)nn23)cc1Cl | 114% |
| CCN(CC)CCCNC(=O)c1ccc2c(=O)n(CCc3ccccc3)c(=O)[nH]c2c1 | 82% |
| CCc1nnc(NC(=O)C(=O)c2cc(C)n(-c3ccccc3)c2C)s1 | 77% |
| O=C(CSc1oc(-c2ccccc2)nc1S(=O)(=O)c1ccc(Br)cc1)c1ccccc1 | 58% |
| Cc1cccc(CCNC(=O)C2CCC(CNS(=O)(=O)c3ccccc3)CC2)c1 (stereo unspecified) | 77% |
| CCOc1ccc(CCNCc2c(C(=O)O)c(C)n(Cc3ccccc3F)c2C)cc1 | 82% |
| CCOC(=O)Nc1cccc(C(=O)O)c1 | 71% |
| COc1ccc(Cl)cc1NC(=O)c1sc2nc3n(c(=O)c2c1C)CCC3 | 76% |
| Cc1ccc(-n2nc(-c3ccccc3)c3cnc4cc5c(cc4c32)OCO5)cc1C | 127% |
| O=C(Nc1ccc(F)c(Cl)c1)N1CC=C(c2c[nH]c3ccccc23)CC1 | 77% |
| CCCCN(C)C(=O)C1CCCN(c2ncnc3onc(C)c23)C1 (stereo unspecified) | 113% |
| COC(=O)c1ccccc1NC(=O)c1ccc2nc(CCc3ccccc3)oc2c1 | 131% |
| Cc1ccc(Cc2cn3cc(-c4ccccc4)nc3s2)cc1 | 66% |
| CCCCOC(=O)Cc1c(C)[nH]c(=O)[nH]c1=O | 114% |
| C=CCC(NCc1ccco1)c1ccccc1 (stereo unspecified) | 69% |
| CCC1Oc2ccc(C)cc2N(CC(=O)N(Cc2ccc3c(c2)OCO3)CC2CCCO2)C1=O (stereo unspecified) | 96% |
| CCOC(=O)c1cc2c(=O)n3ccccc3nc2n(Cc2ccco2)c1=NC(=O)c1ccc(C(C)(C)C)cc1 | 36% (active) |
| Nc1ncc(S(=O)(=O)NCc2cccc(Cl)c2)cn1 | 74% |
| COc1ccccc1C(=O)Nc1cc2c(cc1N1CCOCC1)n(C)c(=O)n2C | 136% |

| Structure (SMILES) | survival |
| --- | --- |
| COc1cccc(N2CC(NC(=O)COc3ccc4ccccc4c3)CC2=O)c1 (stereo unspecified) | 107% |
| Cc1ccc(CCNC(=O)C(C)n2nc(C)c3c(C)n(-c4ccc(C)cc4)nc3c2=O)cc1 (stereo unspecified) | 86% |
| CCn1c(O)c(/C=C/c2nc3ccccc3n2CC)sc1=S | 78% |
| CCCSCCCNC(=O)C1CCN(C(=O)c2cc3sccc3n2C)CC1 | 109% |
| CCCC1=Nc2cc(C(=O)NC3CCCC3)ccc2Sc2ccc(C)cc21 | 46% (active) |
| COc1cn(CC(=O)Nc2c(C)cc(C)cc2C)c(CN2CCCCC2)cc1=O | 98% |
| CC(C)(C)OC(=O)N1CCC(c2nnc(SCc3cccc(Cl)c3)o2)CC1 | 1% (active) |
| COc1cccc(OC(=O)N2CCOCC2)c1 | 103% |
| CCN(C(=O)c1sc2cc(OC)ccc2c1Cl)c1ccccc1 | 0% (active) |
| Cc1ccc(CNC(=O)c2ccc(CS(=O)(=O)Cc3ccc(F)cc3)o2)cc1 | 77% |
| Nc1ncc(S(=O)(=O)Nc2ccc(F)cc2F)cn1 | 84% |
| COc1ccc(-c2cn3c(n2)sc2cc(C(=O)NCCc4ccc(OC)cc4OC)ccc23)cc1 | 65% |
| CCCCN1C(=O)c2[nH]nc(-c3ccccc3O)c2C1c1cccc(OCc2ccccc2)c1 (stereo unspecified) | 18% (active) |
| COc1ccc(C(=O)Nc2cc3cc(Cl)ccc3oc2=O)cc1OC | 73% |
| CNC(=O)c1c(NC(=O)c2ccc(S(=O)(=O)N3CCCCC3)cc2)sc2c1CCC2 | 0% (active) |
| CCC(C)(C)NC(=O)Cn1c(-c2ccc(C)cc2)noc1=O | 86% |
| COc1ccccc1N1CCN(c2nc3ccc(C(=O)c4ccccc4)cc3n3c(C)nnc23)CC1 | 46% (active) |
| Cc1nn(-c2ccccc2)c2sc(C(=O)Nc3ccc(Cl)cc3Cl)cc12 | 71% |
| Cc1ccc(NC(=O)Cn2cc(S(=O)(=O)c3ccc(C)cc3)c(=O)c3cc4c(cc32)OCO4)cc1 | 58% |
| Cc1cccc(C(=O)Nc2nc(-c3nnn(-c4cc(C)ccc4C)c3C)ns2)c1 | 94% |
| COc1ccc(-c2cc(C(F)(F)F)n3nc(C(=O)NCC45CC6CC(CC(C6)C4)C5)cc3n2)cc1OC | 137% |
| Cc1ccc2c(CC(=O)Nc3nnc(C(C)C)s3)coc2c1C | 101% |

| Structure (SMILES) | survival |
| --- | --- |
| COc1ccc(C2c3cccn3CCN2S(=O)(=O)c2ccc([N+](=O)[O-])cc2)cc1 (stereo unspecified) | 69% |
| O=C(Nc1noc2ccccc12)c1c(F)cccc1F | 87% |
| O=c1[nH]c2ccc(S(=O)(=O)NC3CCCCC3)cc2[nH]1 | 62% (active) |
| Cc1ccc(Cl)cc1-n1c(=O)cc(N2CCN(c3ccccc3)CC2)[nH]c1=O | 92% |
| O=C(CSc1nc2c(c(=O)[nH]1)CCC2)Nc1cccc(O)c1 | 86% |
| CCOc1ccccc1NC(=O)CCCc1nc(-c2ccccc2Cl)no1 | 38% (active) |
| Cc1ccc(Cl)cc1N1CCN(C(=O)c2c(C)oc3ncnc(N4CCCCC4)c23)CC1 | -4% (active) |
| CC(=NC1CC1)C1=C(O)c2ccccc2C1=O | 92% |
| Cc1ccc(CCNC(=O)c2cc(C)nc3c2c(C)nn3-c2ccc(C)cc2)cc1 | 25% (active) |
| CCCN1C(C(=O)c2ccccc2)=C(OC(=O)c2ccc(F)cc2)c2ccccc2S1(=O)=O | 31% (active) |
| CCOC(=O)c1c(-c2ccccc2)oc2ccc(NS(=O)(=O)c3cc(C)c(C)cc3C)cc12 | 63% |
| O=C(c1ccccc1)N(Cc1ccco1)Cc1cccs1 | 41% (active) |
| COc1cc(NC(=O)CC(C)S(=O)(=O)c2ccc3c(c2)CCN3C(C)=O)cc(OC)c1OC (stereo unspecified) | 92% |
| CCCCNC(=O)c1ccc2c(c1)N(Cc1ccc(F)cc1)C(=O)c1ccccc1S2=O (stereo unspecified) | 65% |
| COc1cc(CNCCSc2nnnn2C)ccc1OCc1ccc(F)cc1 | 122% |
| CC(=O)c1cccc(NC(=O)[C@H](Cc2ccccc2)N2Cc3ccccc3C2=O)c1 | 67% |
| Cc1ccccc1C(=O)Nc1cccc(OCc2cc(=O)n3c(C)csc3n2)c1 | 96% |
| Cc1ccc(Cl)cc1N1CCN(CCNC(=O)Nc2ccc(Cl)cc2)CC1 | -4% (active) |
| CC1CN(C(=O)N2CCC(C(=O)NCCCc3ccccc3)CC2)c2cc(Cl)ccc2O1 (stereo unspecified) | 56% |
| COc1cc(NC(=O)c2cc(-c3ccc4c(c3)OCO4)on2)cc(OC)c1OC | 115% |
| CC(=O)Nc1nonc1-c1nnc(SCc2ccccc2F)n1C | 46% |
| N#CC1=C2SCN(C3CCCCC3)CN2C(=O)CC1c1ccc(F)cc1 (stereo unspecified) | 87% |
